High-throughput results deposited in PubChem BioAssay by National Center for Advancing Translational Sciences (NCATS).
Hits are enriched below; roughly 21% of the tested compounds scored in any of these assays.
Gal4-VP16 FLuc = inhibits Gal4-VP16 luciferase reporter, ROR gamma counter-screen; Potency, µM (highest dose often 53.6 µM), without a hit: at the top dose activity, negative = inhibition, actives largely listed as inhibitors; Drosophila S2 Gal4-VP16 UAS-luciferase, luminescence, 20 h; 3.5% of 310,000 active; AID 2546;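 further: Gal4-VP16 expression switched on by copper sulfate through the metallothionein promoter; potency means the concentration at half of the fitted maximal effect; nearly all actives have a fitted effect of over 50% in size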
RORg inh = inhibitors of mouse ROR gamma transcriptional activity; P51450; Drosophila S2 Gal4-RORgamma UAS-luciferase reporter, 20 h; Potency, µM (doses to about 53.6 µM), without a hit: top-dose activity change, negative = inhibition, usual class: inhibitors; 5.4% of 310,000 active; AID 2551; further: potency means the concentration at half of the fitted maximal effect; nearly all actives have a fitted effect of over 60% in size
Target sequence (P51450 whole entry, looked up, the tested form may be a part): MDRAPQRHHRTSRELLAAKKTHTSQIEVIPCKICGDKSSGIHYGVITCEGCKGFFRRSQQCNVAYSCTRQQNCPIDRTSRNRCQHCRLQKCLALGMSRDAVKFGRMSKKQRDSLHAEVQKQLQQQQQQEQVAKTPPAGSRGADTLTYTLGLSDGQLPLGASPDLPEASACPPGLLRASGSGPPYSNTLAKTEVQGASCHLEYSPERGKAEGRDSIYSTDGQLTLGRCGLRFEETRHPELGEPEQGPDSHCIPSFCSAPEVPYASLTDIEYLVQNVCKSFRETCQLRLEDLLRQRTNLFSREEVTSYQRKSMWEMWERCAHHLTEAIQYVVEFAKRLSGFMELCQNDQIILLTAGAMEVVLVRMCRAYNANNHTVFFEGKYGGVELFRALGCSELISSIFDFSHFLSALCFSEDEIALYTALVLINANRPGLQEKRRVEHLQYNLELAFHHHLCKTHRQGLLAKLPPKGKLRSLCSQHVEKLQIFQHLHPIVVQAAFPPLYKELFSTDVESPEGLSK
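Using a luciferase readout, inhibitors were identified by reduced reporter activity in Drosophila cells coexpressing a copper-inducible Gal4–ROR gamma fusion and UAS-driven Photinus luciferase, incubated 20 hr after 700 uM copper sulfate.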
IL1B secr inh = blocks inflammasome-driven IL-1 beta release | THP-1 LPS/ATP IL-1B secretion, AlphaLISA, 16 h; active compounds read low | activity change, % at 57.5 µM | 4.7% of 360,000 active; in the data active means activity change below about -50%; inconclusive means mostly about -30% to -49%
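Secreted IL-1B measured by AlphaLISA bead assay after 16 h compound exposure of THP-1 cells; compounds (final up to 57.5 uM) added 1 h before LPS (250 ng/mL) and ATP (1.25 mM) stimulation; lower signal means less secretion.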
TDP1 cell noCPT = qHTS for Inhibitors of human tyrosyl-DNA phosphodiesterase 1 (TDP1): qHTS in cells in absence of CPT; DT40 Tdp1-/- hTDP1 cells, no CPT, ATP luminescence, 48 h; Potency, µM (series often up to 46.2 µM), for inactives: top-dose activity change, negative = growth inhibition, most hits filed as inhibitors; 15% of 420,000 active; AID 686978, 2013; further: potency means the concentration at half of the fitted maximal effect; nearly all actives have a fitted effect of over 55% in size
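Seeded 400 DT40-hTDP1 cells/well (vehicle DMSO, no 20 nM CPT); pinned compounds; ≥48 hr at 37 °C; CellTiter-Glo luminescence as viability measure.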
ELG1 DNA repair = blocks ELG1-dependent DNA repair in HEK293T cells; HEK293T ELG1-luciferase reporter, luminescence, 16 h; DNA damage induced by 5-fluorouridine; Potency, µM (titrated, usually from 46.1 µM), for the others: at the top dose activity change, negative = inhibition, usual class: inhibitors; 2.3% of 330,000 active; further: potency means the concentration at half of the fitted maximal effect; nearly all actives have a fitted effect of over 55% in size
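Quantitative HTS, concentration-response format. 2,000 cells/well co-treated with 5-fluorouridine and compound, 16 hr in 5% CO2 at 37 °C; ONE-Glo luminescence read after 30 min.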
TDP1 cell CPT = DT40-hTDP1 cell growth loss with CPT. 12% of 420,000 active. AID 686979. chicken DT40 Tdp1-/-;hTDP1 cells + 20 nM CPT, ATP luminescence, 48 h. Potency, µM (highest dose often 46.2 µM), without a hit: at the highest dose activity change, negative = growth inhibition, hits mostly inhibitors; further: potency means the concentration at half of the fitted maximal effect; nearly all actives have a fitted effect of over 55% in size
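Chicken DT40 Tdp1-/- cells stably complemented with human TDP1 were seeded at 400 cells/well in medium containing 20 nM camptothecin, exposed to pin-transferred compounds, and grown at 37 °C for at least 48 hr. Viability was read as ATP luminescence.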
* = called active by the depositor; ? = inconclusive; nt = no result shown; [ ] = dose if it differs, or a comment. Unless noted, the call rests on the fitted dose curve; in most records, active means well fitted curve in the direction sought with a large enough effect; inconclusive means small, poorly fitted or top-dose-only effect, or another doubt; inactive means no such curve, though single readings can be large; an effect the other way counts as inactive or inconclusive. On the % scale 0 is the no-effect control and ±100 the full control effect.

SMILES | Gal4-VP16 FLuc | RORg inh | IL1B secr inh | TDP1 cell noCPT | ELG1 DNA repair | TDP1 cell CPT
CCN(C(=O)COc1cc(=O)n(CC)c2ccccc12)c1cc(Cl)ccc1OC | -0.5% | -11.5% | 16.0 | 20.6µM* | 20.6µM* | ?
c1ccc(-c2ccc(-n3ccnc3)cc2)cc1 | 1.1% | ? | -24.4 | ? | ? | 25.9µM*
CC(C)=NNc1cnnc2ccc([N+](=O)[O-])cc12 | nt | nt | 33.0 | 13µM* | nt | 13µM*
CCC(C)/C=C/C1=CC2=C(Cl)C(=O)C3(C)OC(=O)C(C(=O)C(C)C(C)O)C3C2=CO1 (stereo not drawn) | 1.2% | 27.1% | -0.7 | 18.4µM* | 2.0% | 11.6µM*
COc1ccc(NC(=O)CSC2=C(C#N)C(c3ccco3)C3=C(CCCC3=O)N2)c(OC)c1 (stereo not drawn) | -16.2% | 7.0% | -29.1 | 1.6% | -17.8% | 1.1%
Cc1cccc(-c2nc3ccccc3c(=O)[nH]2)c1 | 17.8% | 1.3% | 0.0 | -22.9% | ? | 4.4%
CC1=CC(C)(C)Nc2ccc(C)cc21 | -4.1% | -1.3% | -0.4 | -8.9% | -0.4% | -5.0%
O=C(O)c1ccccc1NCN1C(=O)C2CC=C(Cl)CC2C1=O (stereo not drawn) | -10.8% | -11.0% | 0.0 | ? | 0.2% | ?
COc1ccc2c(c1)CCO[C@]21O[C@H](CCO)C[C@H](O)[C@H]1O | nt | nt | -7.0 | -9.0% | nt | -4.7%
CCC(C)/C(C)=N/NC(=O)c1ccc(CSc2nc3ccccc3s2)cc1 (stereo not drawn) | ? | ? | 75.4 | 23.1µM* | ? | 14.6µM*
Cc1cc(C)cc(-n2ccnc2SCC(=O)Nc2nnc(C)s2)c1 | nt | nt | nt | 3.26µM* | nt | 4.11µM*
O=c1cnc2cnc(Oc3cccc(Cl)c3)nc2n1C[C@H]1CCCO1 | -8.3% | -19.1% | nt | -16.6% | nt | ?
Cc1ccccc1NC(=O)c1ccc(F)c(S(=O)(=O)N2CCCCC2)c1 | 13.7% | 35.4% | -2.0 | 4.2% | ? | -19.7%
Cc1cc(NC(=O)Cn2nc3c(cc2=O)CCCC3)ccc1Br | 3.0% | -8.2% | -10.8 | -10.2% | -17.2% | -12.5%
CCc1cccc(C)c1Nc1c(-c2ccc(N(C)C)cc2)nc2cnccn12 | nt | nt | nt | 23.1µM* | nt | ?
O=C(C[C@H]1C/C=C\C[C@H](Cc2ccc(F)cc2)C(=O)O[C@@H](c2ccccc2)CNC1=O)N[C@@H](CO)Cc1ccccc1 | nt | nt | -3.2 | 11.6µM* | -4.3% | 20.6µM*
COc1ccc(C(CC(=O)N2CCCC(C)C2)c2c(OC)cc(OC)c3ccc(=O)oc23)cc1 (stereo not drawn) | -4.7% | -30.4% | -6.8 | 18.4µM* | -27.1% | ?
COc1ccc2c(c1)OC(C)CN(CCNC(=O)C1CCOC1)C2 (stereo not drawn) | nt | nt | nt | 13.7% | nt | 3.8%[9.04 µM]
O=C(CSc1nnnn1-c1ccccc1)NCC1(N2CCOCC2)CCCCC1 | nt | nt | 1.4 | -7.0% | 0.5% | -14.9%
Cn1c2c(c3cnc4cc(Cl)ccc4c31)CN(Cc1ccc(Cl)cc1)CC2 | nt | nt | nt | 7.08µM* | nt | 7.94µM*
Cc1cccc(NNC(=O)C(=O)NNc2cccc(C)c2)c1 | 7.1% | 10.9% | 8.4 | -24.1% | 6.51µM* | 20.5%
O=C1NC(=O)N(Cc2ccccc2)CC1Br (stereo not drawn) | nt | nt | -11.5 | -5.1% | nt | 2.8%
CCN=c1sc(C(=O)OC)cc(=O)n1CC | 6.8% | 2.1% | -1.9 | -6.8% | 14.4% | -10.9%
Cc1ccc(S(=O)(=O)n2nc(C)c(Br)c2C)c(C)c1C | -16.5% | 22.5% | 43.1 | 20.6µM* | ? | ?
Cc1ccc(S(=O)(=O)N(C)C)cc1NC(=O)c1cc(-c2ccco2)nc2ccccc12 | -26.4% | -41.9% | 14.2 | 18.4µM* | -3.9% | 13µM*
SMILES | Gal4-VP16 FLuc | RORg inh | IL1B secr inh | TDP1 cell noCPT | ELG1 DNA repair | TDP1 cell CPT
O=C(Nc1cccs1)Nc1ccc(Br)cc1F | -17.1% | 34.6%[10 µM] | nt | 20.6µM* | ? | ?
CCC(CC)N1CCN(Cc2nc3ccc([N+](=O)[O-])cc3c(=O)n2-c2ccccc2F)CC1 | -11.6% | 25.2% | 57.7 | ? | -20.5% | 4.6%
O=C(/C=C/c1ccccc1)/C=C/c1ccccc1 | ? | ? | -98.5* | nt | ? | 5.17µM*
CC(C#N)(NC(=O)CN1CCN(S(=O)(=O)c2ccccc2Cl)CC1)C1CC1 (stereo not drawn) | nt | nt | -8.6 | 10.6% | 10.8% | -9.3%
Cc1ccccc1COC(=O)c1ccc(-c2nnn(Cc3ccccc3F)n2)cc1 | nt | nt | nt | 1.0% | nt | -28.0%
CCOC(=O)C1CCCN(Cc2nc3ccc([N+](=O)[O-])cc3c(=O)n2-c2ccc(OC)cc2OC)C1 (stereo not drawn) | -12.2% | -19.7% | 61.9 | 23.1µM* | -10.1% | 16.4µM*
Cc1ccc(S(=O)(=O)NCC(=O)N/N=C/c2ccccc2O)cc1 | ? | 5.62µM* | 116.1 | 6.51µM* | -19.0% | 5.17µM*
CC1CN(c2nc3ccccc3nc2SCC(=O)Nc2cccc(C(F)(F)F)c2)CC(C)O1 (stereo not drawn) | nt | nt | 4.4 | 25.9µM* | nt | 14.6µM*
CC(C)CC(=O)NC(c1ccccc1Cl)c1c(O)ccc2ccccc12 (stereo not drawn) | -12.9% | -4.5%[10 µM] | -68.4* | -112.2% | -3.9% | ?
O=C(CSc1n[nH]c(-c2ccccn2)n1)Nc1ccccc1F | 5.01µM* | 3.55µM* | 54.3 | 2.91µM* | -28.0% | 4.11µM*
O=C(Nc1ccccc1-c1cn2c(CN3CCNCC3)csc2n1)c1cnc2ccccc2n1 | nt | nt | nt | 5.62µM* | nt | 3.55µM*
CCn1c(=N)c(C(=O)NC2CCCCC2)cc2c(=O)n3cccc(C)c3nc21 | nt | nt | nt | 8.5% | nt | 3.3%
CC(=O)NCCc1nc2ccccc2n1CCOc1ccc(C)cc1 | 2.2% | 22.7% | 16.1 | ? | -20.9% | ?
Cc1ccc(CCNC(=O)c2nn(C)c3c2CSc2ccccc2-3)cc1 | nt | nt | nt | -12.9% | nt | -23.5%
